The panel holds about 79,000 compounds, 15% with a hit somewhere; the sample as a whole holds those more often. A number with no mark means an inactive call. Calls of active or inactive are those of the source. Rule as the data show it: active = growth inhibition above about 70%; inactive = the rest.
Assay: NCI Yeast Anticancer Drug Screen. Data for the mec2-1 strain (AID 157)
Conditions: S. cerevisiae mec2-1 strain, active compounds read high
Protocol: Growth inhibition of yeast strains with defined genetic alterations is measured as a screen for potential anti-cancer activity. Selected strains with alterations in DNA damage repair or cell cycle control were exposed to compounds and growth inhibition was measured relative to vehicle treated controls. The strain used in this assay is mec2-1

[1] = at 5.0 µM (retest, dose inferred, filed as 0.5)
[2] = at 50.0 µM (retest, dose inferred, filed as 5.0)

SMILES | growth inhibition [1] | growth inhibition [2] | growth inhibition (at 50.0 µM)
O=C1C=CC(=O)N1c1cccc(F)c1 | 97% (active) | 100% (active) | 99.8% (active)
CC1=NN(C(=O)c2ccc(Cl)cc2)C(=O)C1N=Nc1ccc(S(=O)(=O)Nc2ncccn2)cc1 (configuration not stated) | 4% | 51% | 13.2%
CC(C)(C)C1=NC(=S)SC2=NC(=O)C3(NN21)c1ccccc1-c1ccccc13 | -6% | 53% | 74.3% (active)
O=C(Cl)c1cc(-c2ccc(Cl)cc2)nc2c(Cl)cccc12 | 11% | 99% (active) | 61.2%
CCN(CC)CCCNc1ncc(C)c2c1c1ccc3c(O)cccc3c1n2C | 8% | 7% | -0.35%
CCOC(=O)C(C)(c1c(C)[nH]c2ccccc12)c1c(C)[nH]c2ccccc12 | -1% | 94% (active) | 95.6% (active)
O=C(CC1(O)C(=O)Nc2c(Cl)ccc(Cl)c21)c1ccc(Cl)cc1Cl (configuration not stated) | 13% | 13% | 90.7% (active)
CSc1cc(C(=O)O)nc(N)n1 | 6% | 0% | 5%
O=[N+]([O-])c1ccc2c(c1)OCO2 | 1% | 4% | 8%
CCCCN(CCCC)CCC(O)(c1ccc(OC)c2ccccc12)C(O)(CCN(CCCC)CCCC)c1ccc(OC)c2ccccc12 (configuration not stated) | -2% | 100% (active) | 99.7% (active)
CC(C)(C)c1ccc(OC(=O)Nc2ccc(Cl)cc2[N+](=O)[O-])c(Br)c1 | 2% | 9% | 64.2%
COC(=O)CCC(NC(=S)N/N=C/c1ccccn1)C(=O)OC (configuration not stated) | -54% | 47% | 49.1%
Cc1ccnc(NC(c2ccccc2)c2ccc3cccnc3c2O)c1 (configuration not stated) | -5% | 97% (active) | 96.3% (active)
CC(C)C(C)OC(=O)Nc1cccc(O)c1 (configuration not stated) | -48% | -53% | 3.15%
